High-throughput results deposited in PubChem by several laboratories.
tim10-1 inh: tim10-1 yeast growth inhibition; S. cerevisiae tim10-1 ts strain growth, BacTiter-Glo, 24 h; inhibition, % at 20 µM; actives 2.2% (n = 330,000); AID 463190;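 active means inhibition of at least 40%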;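 further: mutant grown at 25 °C; 0% = DMSO wells with yeast and 100% = wells holding no yeast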
SKKanGAS inh: SKKanGAS growth inhibition. S. pyogenes SKKanGAS, kanamycin growth, BacTiter-Glo, 6 h. inhibition, % at 7.5 µM. actives 1.3% (n = 300,000);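 active means mean replicate score, as percent of positive control median, at least 50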;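 further: strain carries kanamycin resistance gene driven by streptokinase promoter and grows in 40 µg/ml kanamycin; loss of luminescence reflects streptokinase promoter inhibition or plain growth inhibition; 0% = median of DMSO wells and 100% = positive control at its reference dose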
PfHsp90 set2: inhibits growth of yeast expressing Plasmodium falciparum Hsp90; S. cerevisiae expressing PfHsp90, BacTiter-Glo ATP, 48 h; yeast lacking PDR1 and PDR3 efflux regulators; inhibition, % at 9.4 µM; AID 504621; actives 0.32% (n = 310,000);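 active means every replicate shows inhibition above about 80%, whatever the replicate mean, limit read from the data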;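 further: 0% = DMSO neutral controls and 100% = 20 µM radicicol positive controls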
tim23-1 inh: tim23-1 yeast growth inhibition; S. cerevisiae tim23-1 growth, BacTiter-Glo luminescence, 24 h; inhibition, % at 20 µM; actives 1.3% (n = 330,000); AID 463212;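 active means growth inhibition of the mutant yeast at or above 50%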;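 further: temperature-sensitive mutant grown at 25 °C; plate controls were DMSO-treated mutant yeast for no effect and medium wells lacking yeast for full effect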
NLRP3 yeast inh: inhibitors of NALP3 inflammasome in yeast; Yeast reconstituted NLRP3/ASC/caspase-1, beta-gal luminescence, 24 h; inhibition, % at 10 µM; actives 0.39% (n = 330,000); AID 2825;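 active means inhibition of 50% or more; inactive means inhibition below 50%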;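 further: plate controls were induced DMSO wells for no effect and uninduced yeast grown without galactose for full effect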
TIM10 inh: TIM10 yeast growth inhibition. S. cerevisiae TIM10 strain growth, BacTiter-Glo luminescence, 24 h. actives 1.4% (n = 330,000). AID 463195. inhibition, % at 10 µM;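 active means inhibition of 40% or more at the single tested concentration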;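 further: wild-type TIM10 isogenic control strain grown at permissive 25 °C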
tim10-1 conf: confirmation of tim10-1 mutant yeast growth inhibitors. shares compounds with tim10-1 inh. S. cerevisiae tim10-1 ts strain growth, BacTiter-Glo, 24 h. inhibition, % at 20 µM. actives 56% (n = 7,400);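 active means inhibition of yeast growth at or above a set limit in either of two repeat tests at 20 µM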;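 further: tim10-1 mutant grown at permissive 25 °C to find synthetic lethal compounds; 0% = DMSO yeast wells and 100% = medium wells without yeast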
* hit, by the source's call; . = not tested or not shown. This is a sample that favours compounds with a hit; in the whole collection about 4.5% have one here.

SMILES	tim10-1 inh	SKKanGAS inh	PfHsp90 set2	tim23-1 inh	NLRP3 yeast inh	TIM10 inh	tim10-1 conf
CN(C)c1ccc(/C=N/NC(=O)CCCO)cc1	-8	-7	13	8	13	10	.
O=C1C2Sc3[nH]c(=O)sc3C(c3ccccc3)C2C(=O)N1c1ccc(Cl)cc1 (stereo not given)	42*	.	0	40	11	39	29
Cc1cc(-c2[nH]nc3c2C(c2ccsc2)C(C#N)=C(N)O3)c(C)s1 (stereo not given)	47*	-2	-15	43	21	32	44*
O=C(CSc1nnc(-c2cccnc2)n1Cc1ccco1)c1ccc2ccccc2c1	45*	-2	.	27	14	7	13
COc1ccc(NC(=O)c2nc[nH]c2C(=O)N[C@@H](C)C(=O)OC(C)(C)C)cc1	28	1	.	25	26	-1	.
Cc1ccc(S(=O)(=O)NCCC(c2ccccc2)c2ccco2)cc1 (stereo not given)	-19	14	-17	37	-1	-8	.
COc1ccccc1N1CCN(C(=O)c2ccc(CSc3ccccc3)cc2)CC1	40*	13	-12	40	8	28	40*
Cc1ccc(/C=C2\SC(=S)N(C3CCS(=O)(=O)C3)C2=O)o1 (stereo not given)	17	8	-11	15	16	2	.
COC(=O)c1ccc(-n2nc(C(F)(F)F)c3c2-c2ccoc2CC3)cc1	41*	4	-25	30	1	20	26
CCCCn1c(/N=C/c2c[nH]c3ccccc23)nc2ccccc21	41*	0	18	33	27	2	22
COc1ccc2nc(Sc3c([N+](=O)[O-])nc(C)n3Cc3ccccc3)[nH]c2c1	33	-7	.	32	-5	33	.
COc1cc(OC)c(-c2noc(C(=O)OC(C)(C)C)c2C(=O)OC(C)(C)C)c(OC)c1	33	3	19	14	4	-1	.
Cc1cccc(NC2=C(NCCO)C(=O)c3ccccc3C2=O)c1	42*	14	-36	34	7	5	32*
CCC(C)c1ccc(OCc2ccc(C(=O)O)o2)cc1 (stereo not given)	-10	1	7	-7	19	4	.
O=c1c2ccccc2nc(-c2ccc(Cl)cc2Cl)n1O	-4	13	23	16	34	-19	.
N/C(=N\OC(=O)/C=C/c1ccccc1)c1ccc(Cl)cc1	8	48	6	11	1	15	.
O=C1CC(N2CCCN(C3CC(=O)N(c4ccc(F)cc4)C3=O)CC2)C(=O)N1c1ccc(F)cc1 (stereo not given)	47*	-14	8	36	26	22	42*
COC(=O)c1ccc(Sc2nnnn2-c2ccccc2)c([N+](=O)[O-])c1	50*	0	4	42	0	25	35*
CCCCN1c2ccccc2N(CCCO)c2cc(C)nnc21	45*	-3	0	16	31	8	21
COc1ccc(CN(C(=O)CN2C(=O)COc3ccccc32)C2CCCC2)c(OC)c1	40*	1	-17	40	6	23	15
COc1ccccc1C(=O)O/N=C(/c1ccncc1)c1ccc([N+](=O)[O-])cc1	47*	6	-13	36	1	30	26
O=[N+]([O-])c1cccnc1NCCNc1ncc(C(F)(F)F)cc1Cl	41*	26	0	38	13	16	22
CCN1CCN(c2cc(C(C)C)nc3c(-c4ccccc4)c(C)nn23)CC1	8	3	.	-1	25	28	.
Cc1ccc(S(=O)(=O)n2nc(OC(=O)c3ccco3)cc2N)cc1	42*	0	.	34	-8	6	27
COc1ccc(C(=O)Nc2ccc3c4c(cccc24)CC3)cc1	44*	-14	-24	48	30	23	30*
SMILES	tim10-1 inh	SKKanGAS inh	PfHsp90 set2	tim23-1 inh	NLRP3 yeast inh	TIM10 inh	tim10-1 conf
Cc1ccc2nc(NC(=O)c3ccc(-c4nc5ccccc5s4)s3)sc2c1	7	.	0	8	6	6	.
CCn1c(=O)c(C(=O)Nn2c(C)nc3ccccc3c2=O)c(O)c2ccccc21	43*	16	.	31	22	-20	-2
COc1ccccc1CC(=O)Nc1ccon1	4	3	0	10	17	14	.
COC(=O)c1sc2nc(C)c([N+](=O)[O-])c(C)c2c1N	50*	-14	9	35	36	20	25
CCN1C(=O)CC(N2CCC(Nc3ccc(OC)cc3)CC2)C1=O (stereo not given)	0	.	10	9	-11	-5	.
COC(=O)C1=NNC2C(=O)N(C3CCCCC3)C(=O)C12 (stereo not given)	9	-4	8	23	-5	-20	.
O=C(Nc1ccc(N2CCCC2)cc1)c1cccc(Cl)c1Cl	12	3	-9	18	34	0	.
CC(C)(C)NC(=O)CC1C[C@H](C(=O)N2CCCCC2)[C@@]2(CCc3ccccc3)c3[nH]c4ccccc4c3CCN2C1=O (stereo not given in full)	11	.	-3	15	13	0	.
CCN(CC)Cc1c(C(=O)N/N=C/c2ccc(OCc3ccccc3C)cc2)nnn1-c1nonc1N	-8	8	-39	2	25	8	.
CC(=O)N1N=C(c2cccc([N+](=O)[O-])c2)OC1c1ccc(Cl)cc1Cl (stereo not given)	40*	9	.	35	30	23	14
COc1cccc(-c2noc(N)c2C#N)c1	52*	0	-11	36	11	31	44*
CCN1CCN(S(=O)(=O)c2ccc(Cl)c(C(=O)N(C)Cc3ccccc3)c2)CC1	98*	.	4	20	5	9	10
S=C(c1ccc(N2CCCC2)c(Br)c1)N1CCCCC1	45*	8	8	29	25	18	21
COc1ccc2[nH]c(=O)c(CN(C3CCCCC3)C(c3nnnn3Cc3ccco3)C(C)C)cc2c1 (stereo not given)	41*	19	-15	29	22	20	16
COc1ccccc1-c1nc(C(=O)NCC2CCCO2)cc2c1[nH]c1ccccc12 (stereo not given)	43*	9	13	47	5	22	32
Clc1ccc(-c2nn3c(C4COc5ccccc5O4)nnc3s2)cc1 (stereo not given)	56*	21	.	36	-11	32	38*
CC(C)(C)c1ccc(C(=O)NCC(=O)N2CCCCCC2)cc1	6	-4	5	28	25	18	.
COC(=O)c1ccc(NN=Nc2ccc(C)cc2)cc1	24	4	-5	18	-2	-13	.
